TRPML1 blocker: inhibitors of human TRPML1 channel; Q9GZU1; TRPML1-inducible cells, Ca2+ dye fluorescence, FDSS; active compounds read low; inhibition of EC80 agonist-evoked calcium signal; activity change, negative = inhibition, % (no concentration beside the values); actives 0.02% (n = 390,000); AID 624415; in the data active = activity change below about -50%; inconclusive = between about -30% and that limit;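 note: stimulus is agonist 54-4 at its EC80 concentration; % is set by controls: 0 for no effect and ±100 for the full control effect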
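Calcium fluorescence in TRPML1-DL cells induced overnight with Tet: a 110 s read after compound pin addition, then a 110 s antagonist read after challenge with 54-4 at 4 uM final (EC80).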
TRPV1 PAM: enhances activation of the human vanilloid receptor TRPV1. Q8NER1. TRPV1-expressing cells, Fluo-8 calcium influx, capsaicin EC20 potentiation. potentiation, % at 8.33 µM. actives 0.02% (n = 320,000). AID 540277; in the data active = potentiation above about 80%; inconclusive = between about 30% and that limit; note: 0% is about no effect
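Fluo-8 calcium influx in TRPV1-expressing cells, kinetic read (ex 480/em 520 nm). Compound added and read 3 min for agonist activity, followed by capsaicin at EC20 final and 2 min further read for enhancement.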
LDHA inh: LDHA (human) enzyme inhibition. P00338. purified LDHA, NADH/diaphorase-resazurin fluorescence; active compounds read low. activity change, % (values are at about 110 or 230 µM). actives 0.15% (n = 480,000); in the data active = activity change below about -30%; inconclusive = mostly about -25% to -30%;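 note: plate controls were DMSO wells for no effect and wells without enzyme for full effect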
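Enzyme activity of human lactate dehydrogenase 5 (2 nM; 0.06 mM NADH, 0.2 mM pyruvate, 5 min, RT) is measured via a resazurin/diaphorase fluorescence readout of residual NADH.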
TRPML1 ag: activates the human TRPML1 channel. actives 0.12% (n = 410,000). activation, % (no concentration beside the values). TRPML1-expressing cells, Ca2+ dye fluorescence, FDSS. Q9GZU1; in the data active = activation above about 50%; inconclusive = mostly about 30% to 49%; note: 0% is about no effect
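TRPML1-DL cells, Tet-induced overnight (~16 h, 37 degrees C), loaded 45-90 min at room temperature with Ca8 no-wash calcium dye plus quencher. FDSS fluorescence: 10 s baseline, compound pin-transfer, 110 s agonist read, then EC80 54-4 (4uM final) and 110 s antagonist read.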
TRPV1 ag: human TRPV1 agonism | actives 0.19% (n = 320,000) | AID 540275 | TRPV1-expressing cells, Fluo-8 calcium influx, agonist mode | Q8NER1 | activation, % at 8.33 µM; in the data active = activation above about 80%; inconclusive = between about 30% and that limit; note: 0% is about no effect
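Fluo-8 calcium influx in TRPV1-expressing cells, kinetic read (ex 480/em 520 nm). Compound added and read 3 min for agonist activity, followed by capsaicin at EC20 final and 2 min further read for enhancement.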
Numbers without * were called inactive; ? = inconclusive; / = not tested or not shown. The list is not random: actives were taken first. Their share in the collection is about 0.41%.

SMILES	TRPML1 blocker	TRPV1 PAM	LDHA inh	TRPML1 ag	TRPV1 ag
Cc1cccc(N2C(=O)c3cccc4c(N(C)CCO)ccc(c34)C2=O)c1	-1	0	17	77*	1
N#C/C(=C/c1cccc(OCc2ccc(Cl)cc2)c1)c1nc2ccccc2s1	/	/	-1	/	/
Cc1cccc(CNc2nc3ccccc3nc2C)c1	/	/	-3	/	/
CCN1CCN(S(=O)(=O)c2ccc(Cl)c(C(=O)Nc3cc(Cl)ccc3N3CCOCC3)c2)CC1	-20	-12	-11	74*	23
Nc1cccc(N2C(=O)c3cccc4c(N)ccc(c34)C2=O)c1	-23	-6	-6	55*	26
CN(Cc1ccc2c(c1)OCO2)C(=O)c1nn(-c2ccccc2)c(=O)c2ccccc12	/	/	-35*	/	/
CC(=O)N(C(C)=O)c1ncnc2c1c(-c1ccc(Cl)cc1)nn2C(C)(C)C	7	-4	-48*	-1	?
CCN(CC)c1ccc2cc(-c3nc(-c4ccccc4F)no3)c(=O)oc2c1	-18	/	1	11	/
CCN(CC)c1ccc(NC(=O)c2ccc3c(c2)OCO3)cc1	1	-11	2	1	83*
O=C(Nc1ncn(Cc2ccccc2F)n1)c1cc(S(=O)(=O)N2CCCC2)c(Cl)cc1Cl	/	/	-2	/	/
Cc1ccc(-n2ncc(C(=O)N3CCN(c4ccccn4)CC3)c2C2CCN(C(=O)OC(C)(C)C)CC2)cc1C	-4	/	-1	0	/
CCNc1sc(C(C)=O)c(N)c1C#N	/	/	-35*	/	/
COc1ccc(Cn2nc(-c3ccccc3)c(N3CCCCC3)cc2=O)cc1	1	14	1	1	85*
CCCCCCCCCC[n+]1ccc(/C=C/c2c[nH]c3ccccc23)cc1	/	/	/	68*	/
COc1cccc(NC(=O)Nc2ccc(C(C)(C)C)cc2)c1	4	-3	1	-1	82*
CCCCSCCCNC(=O)Nc1cccc(OC)c1	-3	-8	-3	1	83*
Clc1ccccc1OCCCCN1CCNCC1	-14	?	-41*	0	-6
Cc1c(C)c2ccc(OC(C)C(=O)NCCCn3ccnc3)c(C)c2oc1=O (stereo not drawn)	13	-4	0	-1	2
COc1ccc(/C=C2/C(=O)ON=C2C)cc1Br	-3	0	7	-1	-4
CNC(=O)CNC(=O)c1cc2ccccc2oc1=O	/	/	-1	/	/
COc1ccc(-c2ccnc3nc(N4CCCCC4)[nH]c(=O)c23)cc1	/	/	4	/	/
Cc1ccc(/C=C/C(=O)c2ccc(-c3ccccc3)cc2)c(C)c1	/	/	5	/	/
O=C(O)CCCN1CCCC1	/	/	13	/	/
CC(NC(=O)c1nccnc1N)c1cccc(Cl)c1 (stereo not drawn)	/	/	9	/	/
CN(CC(=O)Nc1ccc(Cl)cc1)C(=O)COc1cccc(F)c1	/	/	1	/	/
SMILES	TRPML1 blocker	TRPV1 PAM	LDHA inh	TRPML1 ag	TRPV1 ag
Cn1cc(S(=O)(=O)N2CCC(C(=O)Nc3cccc(F)c3)CC2)cc1C(N)=O	/	/	-30*	/	/
CC(C)(C)c1ccc(OCCNC(=O)Cc2ccc(F)cc2)cc1	-13	9	-1	0	91*
O=[N+]([O-])c1cc([N+](=O)[O-])c2oc(-c3ccccc3)c(Br)c2c1O	6	-33	-68*	1	2
Cc1cc(=O)n(-c2ccc(Cl)cc2)c(=O)[nH]1	3	22	-3	0	-1
O=c1oc2cc(O)ccc2cc1-c1nnc(Nc2ccccc2Cl)s1	/	/	14	/	/
O=C(/C=C/c1cc(Br)ccc1F)Nc1cccnc1	5	8	2	0	80*
COc1ccc(/C=C2/C(=O)ON=C2c2ccccc2)cc1OC	1	-3	-60*	1	3
CN(C)CCOc1ccc(C(C)(C)c2ccccc2)cc1	-2	-2	-38*	1	-3
Cc1cccc(C)c1NC(=O)CN(C)C(=O)CSc1ccc(F)c(F)c1	/	/	-14	/	/
COC1=C/C(=C/c2c(N)n3nc(-c4ccc(C)cc4)sc3nc2=O)C=CC1=O	7	4	-30*	0	3
CCC(NC(=O)CN(C)Cc1ccc(C)o1)c1ccc(C)cc1 (stereo not drawn)	/	/	7	/	/
O=C(O)CCCCCNC(=O)CSc1nnc(-c2cccc([S+](=O)([O-])N3CCCC3)c2)n1-c1ccccc1	/	/	-12	/	/
COc1cccc(-c2cc(C(=O)N3CCN(S(=O)(=O)c4ccc(Br)cc4)CC3)[nH]n2)c1	-7	6	-9	1	6
COc1ccccc1N1CCN(C(=O)c2cnn(-c3ccc(C)c(C)c3)c2C2CCN(C(=O)OC(C)(C)C)CC2)CC1	-10	/	2	59*	/
CC(=O)NC(C)CCc1ccccc1 (stereo not drawn)	4	-14	-8	2	3
Cn1ccc2c(N3CCCCC3)cc3c(c21)C1CCC3C1 (stereo not drawn)	-24	/	11	57*	/
CCOc1cc(/C=C2/C(=O)ON=C2C)ccc1OCc1ccccc1	-13	-18	-6	-1	?
O=C(Nc1ccc2ncccc2c1)c1ccccc1Cl	4	-9	-42*	0	1
Cc1cccc(N2CCN(C(=O)NC3CCCCC3)CC2C)c1 (stereo not drawn)	-3	-7	0	0	93*
CC(=O)Nc1ccc(NC(=O)C2CCN(c3ccc(C(F)(F)F)cn3)CC2)cc1	-8	5	-4	0	-1
COc1ccc(C(=O)C[n+]2ccccc2Cl)cc1	/	/	/	-1	/
CCOc1c(Nc2ccc(C(C)C)cc2)c(=O)c1=O	25	-1	0	-1	83*
Cc1ccc(S(=O)(=O)N2C[C@@H]3[C@H]4CC[C@H](C4)[C@@H]3[C@@H](C)[C@@H]2c2ccco2)cc1	-4	/	-2	28	/
COc1ccc(CNC(=O)c2cc(Cl)ccc2O)cc1OC	/	/	3	/	/
COC(=O)C(C)N1C(=O)S/C(=C/c2ccc(Sc3ccccc3)cc2)C1=O (stereo not drawn)	/	/	-1	/	/
CCCn1nc(C(=O)OCC(=O)N2CCCc3ccccc32)c2ccccc2c1=O	/	/	-31*	/	/
CN1CCOC(CNC(=O)Cc2cccc(F)c2)C1 (stereo not drawn)	/	/	0	/	/
O=C(c1cccc(Cl)c1)N1CCN(Cc2ccncc2)CC1	0	-7	-31*	0	2
Cc1ccc(S(=O)(=O)N2C[C@@H]3[C@H]4CC[C@H](C4)[C@@H]3[C@@H](C)[C@@H]2C2CCCCC2=O)cc1 (stereo partly drawn)	-10	/	-2	92*	/
C/C(=N\Nc1ccc2nncn2n1)c1ccc(Br)s1	-10	-10	-17	2	96*
